The results in this text go back to PubChem BioAssay (NCI).

This is part of a sample that, as a whole, favours compounds with a hit. Of some 83,000 tested, about 20% had one in any assay.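 Negative percent growth values reflect cell death: -40 means 40% of the cells present at the start died, and -100 means all died.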 Values without a mark were called inactive. Activity calls are given as the source filed them. How the source made its calls: active means growth percent below 10; inactive means the rest.

Holding throughout (assay): NCI-60 one-dose screen, 48 h (100 = growth as untreated, 0 = no growth, -100 = all killed)
Details in all cases: 10 µM unless noted

The test system of test [1] is NCI/ADR-RES ovarian.
Test [2] has as its system BT-549 breast.
Test [3] has as its system MDA-MB-435 melanoma.
The subject of test [4] is SW-620 colon.
For test [5], the system named is MCF7 breast.
The subject of test [6] is HCT-116 colon.
The test system of test [7] is HCC-2998 colon.
Test [8] deals with KM12 colon.
The subject of test [9] is T-47D breast.

Take `O=C(CCCC1CCCCC1)OCC(Cl)(Cl)Cl`: the growth in test [1] was 102%; in test [2] it was 117%; in test [3] it was 111%; in [4], 107%; in test [5], 95.5%; in test [6] it was 103%. Besides, the growth is 88.4% in test [7] and 105% in test [8].

Consider `CCCc1cc(O)c2c3c(c(=O)oc2c1)CN(C)CC3`, for which the growth in [9] is 25.5%; in test [2], 39.2%; in [3], -57.8% (active); in test [4], 12.8%; in test [5], 19%; in test [6], 20.8%. Moreover, the growth in [7] is 53.9%; in [8], 35.7%.

Regarding `CC1(C)N=C(N)N=C(N)N1c1ccc(OCCCNC(=O)Nc2ccc(S(=O)(=O)F)cc2)c(Cl)c1`, the growth in test [1] is 115%; in test [2] it was 60.9%; in test [3], 31.5%; in test [4], 20.6%; in test [5] it was 18.4%; in test [6] it was 14.8%. Besides, the growth is 15.3% in [7] and 22% in [8].

As to `CC(CO)NC1CCCCC1` (centres undefined), the growth in test [1] is 116%; in test [2], 106%; in [3], 112%; in test [4] it was 105%; in test [5], 109%; in [6], 105%. In addition, the growth was 106% in [7] and 114% in test [8].

On to `O=P(Oc1ccc(Cl)cc1)(N1CC1)N1CC1`, for which the growth is 101% in [1]; 92.8% in test [2]; 109% in test [3]; 89.3% in [4]; 67.4% in test [5]; 84% in [6]. The growth in test [7] is 88.5%; in [8], 110%.

As to `O=C(N/N=C\c1ccc(N(CCCl)CCCl)cc1Cl)c1cccnc1`, the growth was 86.4% in test [1]; 90.7% in test [2]; 104% in test [3]; 79.2% in [4]; 34.4% in [5]; 43% in test [6]. The results for the growth in test [7] and in test [8] were 76.8% and 102%, respectively.

As to `Cc1ccccc1NC(=NCCCN1CC1)Nc1ccccc1C`, the growth in test [9] was 74.5%; in test [2], 104%; in test [3] it was 93%; in [4] it was 87.1%; in [5], 68.9%; in test [6], 79.8%. Besides, the growth is 102% in test [7] and 94.6% in [8].

Regarding `COc1cc([N+](=O)[O-])c2nc(C)ccc2c1[N+](=O)[O-]`, the growth in test [1] is 105%; in [2] it was 97.4%; in test [3], 71.3%; in test [4], 72.7%; in test [5], 69.1%; in [6], 63.5%. For the same compound, the growth in test [7] was 107%; in test [8], 79.8%.

Turning to `ClCCN(CCCl)c1ccc(/C=N\N=C\c2ccc(N(CCCl)CCCl)cc2)cc1`, the growth is 55.1% in test [1]; 50.5% in [2]; 36.8% in test [4]; 35.1% in test [5]; 36.7% in test [6]; 45.7% in [7]. Besides, the growth in test [8] was 30.3%.

Regarding `CC(=O)Oc1ccccc1C(=O)NCCC[Se]C#N`, the growth is 14.4% in [1]; -97% (active) in test [2]; 72.9% in [4]; 14.5% in test [5]; 0.0792% (active) in test [6]; 97.9% in [7]. Further, the growth in test [8] was 29.6%.

Regarding `O=[N+]([O-])c1cc([N+](=O)[O-])c(Cl)cc1Cl`, the growth in [1] is -45.1% (active); in [3], -66.5% (active); in test [4], -77.1% (active); in [5], -57.9% (active); in [6], -98.8% (active); in test [7], 38%. Further, the growth in test [8] is -81.1% (active).

As for `CC12CC(=O)C3(SC#N)C(CCC4=CC(=O)CCC43C)C1CCC2=O` (centres undefined), the growth in test [2] is 90.7%; in [3] it was 70.9%; in test [4], 40.6%; in test [5] it was 57.7%; in test [6] it was 39.7%; in test [7], 105%. Besides, the growth in test [8] was 102%.

With `NC1CC2CCCCC2CC1(O)c1ccccc1` (centres undefined), the growth in test [9] was 99.5%; in test [2] it was 102%; in test [3], 105%; in test [4], 101%; in test [5] it was 96.1%; in [6], 93.7%. For the same compound, the growth in test [7] was 109%; in test [8] it was 99.7%.

On to `O=P(N1CC1)(N1CC1)N1CCc2ccccc21`, for which the growth in test [1] was 101%; in test [2] it was 99.4%; in test [3], 111%; in [4] it was 101%; in test [5] it was 86.5%; in test [6], 94.2%. In addition, the growth in test [7] was 99.5%; in test [8] it was 113%.

With `NC(=O)c1c(Br)n(C2OC(CO)C(O)C2O)c2ncnc(N)c12` (centres undefined), the growth is 8.09% (active) in test [1]; -16.1% (active) in [2]; 1.1% (active) in test [4]; -18.6% (active) in [5]; 3.73% (active) in test [6]; 18.4% in [7]. Besides, the growth in test [8] was -8.13% (active).

As for `CCOP(=O)(Nc1ccc2c(c1)/C(=N/NC(N)=S)c1ccccc1-2)OCC`, the growth was 100% in test [1]; 101% in test [2]; 107% in [3]; 115% in test [4]; 69.6% in test [5]; 103% in test [6]. Further, the figures for the growth in test [7] and in test [8] were 119% and 88.9%, respectively.

Turning to `C1CCC([PH+](C2CCCCC2)C2CCCCC2[PH+](C2CCCCC2)C2CCCCC2)CC1.O=C(C1[CH-]CCCC1)C1CCCC[N-]1.[Au]` (centres undefined), the growth in test [2] was -14.7% (active); in test [3] it was -43.6% (active); in test [4] it was 2.27% (active); in test [5], -42.9% (active); in test [6] it was -54% (active); in test [7], -83% (active). Further, the growth in [8] is -60.9% (active).

As to `CC(C)=CCC/C(C)=C/C=N\N=C(/N)N[N+](=O)[O-]`, the growth in [1] was 102%; in test [2] it was 92.8%; in test [3] it was 94%; in [4], 106%; in [5] it was 81.1%; in test [6], 91.1%. For the same compound, the growth in [7] was 108%; in test [8], 95.7%.

As to `C=CCc1cc2c(cc1OCC)OCO2`, the growth is 105% in test [1]; 82.6% in [2]; 109% in test [3]; 102% in test [4]; 90.9% in [5]; 85.5% in test [6]. The growth in test [7] is 93.8%; in test [8], 104%.

As for `CCCCCCCCOC(=O)CCN1CC1`, the growth in test [9] is 108%; in test [2] it was 107%; in [4], 113%; in test [5], 102%; in test [6], 112%; in test [7], 110%. Further, the growth in test [8] is 109%.

Consider `O=[N+]([O-])c1cc(I)cc([N+](=O)[O-])c1`, for which the growth in [1] was 96.6%; in test [2], 101%; in test [4], 106%; in test [5], 80.7%; in [6], 94.8%; in test [7] it was 104%. Besides, the growth in test [8] was 102%.

Turning to `O=C1CCC2(O)[C@@H]3Cc4ccc(O)c5c4[C@]2(CCN3Cc2ccoc2)C1O5` (some centres undefined), the growth was 98.1% in [9]; 110% in [2]; 105% in test [3]; 102% in test [4]; 97.5% in [5]; 88.1% in test [6]. For the same compound, the growth was 104% in [7] and 98.2% in test [8].

For `C/C(CC(C)(C)N1CC1)=N\NC(=O)Nc1cccc2ccccc12`, the growth was 55.8% in [9]; 68.5% in [2]; 79.6% in test [3]; 52.3% in [4]; 24.9% in test [5]; 46.5% in [6]. For the same compound, the figures for the growth in [7] and in test [8] were 75.3% and 75.9%, respectively.

Consider `CC1=C([Te]c2ccc(O)cc2)C(=O)c2ccccc2C1=O`, for which the growth in test [1] was -2.79% (active); in [2], -1.32% (active); in test [4], 3.05% (active); in test [5] it was -4.83% (active); in [6], -63.4% (active); in test [7], -1.49% (active). In addition, the growth in test [8] is 6.03% (active).

For the compound `C=CCCCCCCCCC(=O)[O-].C=CCCCCCCCCC(=O)[O-].[Zn+2]`, the growth is 99.2% in test [1]; 108% in test [2]; 102% in [4]; 108% in [5]; 101% in [6]; 107% in test [7]. In addition, the growth in test [8] is 94.3%.

Regarding `COC(=O)CCC1=C(C)c2cc3[n-]c(cc4nc(cc5[n-]c(cc1n2)c(CCC(=O)OC)c5C)C=C4C)cc3C.[Cd+2]`, the growth in test [1] was 83.5%; in test [2], -31.9% (active); in test [4], 25.3%; in [5], 26.9%; in [6], 79.8%; in test [7], 95.9%. Besides, the growth in test [8] was 13.3%.

`Cc1c(NS(=O)(=O)c2ccccc2)ccc([N+](=O)[O-])c1Cl`: the growth in test [1] is 86.3%; in test [2], 77.7%; in test [4], 91.6%; in test [5] it was 92.8%; in test [6], 73.3%; in [8], 70.1%.

Turning to `COC(=O)[C@@H](C)C[C@H](Cc1ccccc1)NC(=O)c1nc([C@@H](C[C@H](C(C)C)N(C)C(=O)[C@@H](NC(=O)[C@H]2CCCN2C)C(C)C)OC(C)=O)sc1C`, the growth in test [1] is 4.35% (active); in [2], -12.7% (active); in [3], -18.4% (active); in test [4], 20.1%; in [7], 13.5%; in test [8] it was 11.9%.

On to `CCC1(C)CC(CCNCc2ccccc2O)(c2ccc(C)cc2)CCO1` (centres undefined), for which the growth in [9] was 103%; in test [2] it was 101%; in test [3], 100%; in test [4] it was 103%; in test [5] it was 97.3%; in test [6] it was 109%. Besides, the growth in test [7] is 117%; in test [8] it was 107%.

With `C1CCC([PH+](C2CCCCC2)C2CCCCC2[PH+](C2CCCCC2)C2CCCCC2)CC1.[Au].[CH-]1CCCCC1CC1CCCC[N-]1` (centres undefined), the growth in test [9] was 7.94% (active); in [2], -53.6% (active); in test [3], -39.2% (active); in [4], -24% (active); in test [5], -44.2% (active); in test [6], -65.8% (active). The values for the growth in [7] and in test [8] were -92.5% (active) and -70.2% (active), respectively.

For `N/C(=N/N=C/c1ccncc1)N[N+](=O)[O-]`, the growth was 104% in test [1]; 89.6% in test [2]; 105% in test [3]; 106% in [4]; 99.1% in test [5]; 102% in test [6]. The growth in test [7] is 109%; in test [8], 100%.

Take `CCOC(=O)CCC(NC(=O)C(Cc1ccc(N(CCCl)CCCl)cc1)NC=O)C(=O)OCC` (centres undefined): the growth in test [1] was 67.2%; in test [2], 69.6%; in test [3], 21.1%; in test [4] it was 51.5%; in [5] it was 22.1%; in test [6], 61.5%. The growth was 46.9% in [7] and 82.7% in test [8].

Take `CN1C(=O)C23CC4(C56CC78SSC(CO)(C(=O)N7C5Nc5ccccc56)N(C)C8=O)c5ccccc5NC4N2C(=O)C1(CO)SS3` (centres undefined): the growth in test [1] was -23.4% (active); in test [2], -99.1% (active); in test [3], -87% (active); in [4], -78.5% (active); in test [5] it was -68.1% (active); in test [6], -78.5% (active). Further, the growth in test [7] was -94.2% (active); in [8] it was -82.9% (active).
